Data published in PubChem BioAssay (Tox21).
Several values for one entry are separate records, joined by “and”; a condition that tells them apart may be missing. Equal entries are not always repeated. Inconclusive results are not listed. Activity calls are given as the source filed them. The call rests on the fitted dose curve; in most records, active means well fitted curve in the direction sought with a large enough effect in the repeat runs; inconclusive means weak or mixed curves; inactive means no such curve, though single readings can be large; an effect the other way counts as inactive or inconclusive.

Columns and labels:
[1] = A CellTox Green Cytotoxicity Assay to monitor cytotoxicity in HEK293 cells - 32 hour (AID 1224881); further: nearly all actives have a fitted effect of over 40% in size; further: potency means the concentration at half of the fitted maximal effect
Summary of the method: (§1)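 Nonlytic real-time cytotoxicity: HEK293 + CellTox Green reagent plated, 5 h preincubation, pintool compound addition (23 nL in DMSO), 37 C for 40 h, fluorescence measured at successive time points.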

[2] = A CellTox Green Cytotoxicity Assay to monitor cytotoxicity in HepG2 cells - 0 hour (AID 1224882); further: nearly all actives have a fitted effect of over 35% in size
Summary of the method: (§2)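 Read-out is fluorescence of a cyanine dye excluded from live cells that stains DNA of dead HepG2 cells, with signal proportional to cytotoxicity. Plates were read at 0, 8, 16, 24, 32 and 40 h after compound addition.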

[3] = A CellTox Green Cytotoxicity Assay to monitor cytotoxicity in HepG2 cells - 32 hour (AID 1224883); further: nearly all actives have a fitted effect of over 50% in size; further: potency means the concentration at half of the fitted maximal effect
Summary of the method: as §2

[4] = A CellTox Green Cytotoxicity Assay to monitor cytotoxicity in HEK293 cells - 8 hour (AID 1224884); further: nearly all actives have a fitted effect of over 35% in size; further: potency means the concentration at half of the fitted maximal effect
Summary of the method: as §1

[5] = qHTS RealTime-Glo MT Cell Viability Assay in HepG2 cells - 16 hour (AID 1224885); further: nearly all actives have a fitted effect of over 50% in size; further: potency means the concentration at half of the fitted maximal effect
Summary of the method: (§3)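 Real-time, nonlytic viability: 600 HepG2 cells/well mixed with NanoLuc enzyme plus prosubstrate; 5 h settle, compound (DMSO) added by pintool; luminescence monitored over 40 h at 37 C.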

[6] = qHTS RealTime-Glo MT Cell Viability Assay in HEK293 cells - 24 hour (AID 1224886); further: nearly all actives have a fitted effect of over 50% in size; further: potency means the concentration at half of the fitted maximal effect; on activity change, negative = cytotoxicity: top concentration of the series differs between compounds
Summary of the method: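 Cells + reagent dispensed (600 cells/well, HEK293) → 5 h at 37 C/5% CO2 → 23 nL compound in DMSO pinned → 40 h at 37 C → luminescence read at 0, 8, 16, 24, 32, 40 h.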

[7] = qHTS RealTime-Glo MT Cell Viability Assay in HEK293 cells - 8 hour (AID 1224887); further: nearly all actives have a fitted effect of over 50% in size; further: potency means the concentration at half of the fitted maximal effect; on activity change, negative = cytotoxicity: top concentration of the series differs between compounds
Summary of the method: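 Cells were seeded together with NanoLuc luciferase and a prosubstrate that viable cells reduce to a luciferase substrate. After a 5 h incubation at 37 C/5% CO2, compounds were added and luminescence was measured repeatedly during 40 h of treatment.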

[8] = A CellTox Green Cytotoxicity Assay to monitor cytotoxicity in HEK293 cells - 16 hour (AID 1224888); further: nearly all actives have a fitted effect of over 35% in size; further: potency means the concentration at half of the fitted maximal effect
Summary of the method: as §1

[9] = qHTS RealTime-Glo MT Cell Viability Assay in HepG2 cells - 0 hour (AID 1224889); further: nearly all actives have a fitted effect of over 50% in size; further: potency means the concentration at half of the fitted maximal effect
Summary of the method: as §3

[10] = A CellTox Green Cytotoxicity Assay to monitor cytotoxicity in HepG2 cells - 8 hour (AID 1224890); further: nearly all actives have a fitted effect of over 45% in size; further: potency means the concentration at half of the fitted maximal effect
Summary of the method: as §2
On the % scale 0 is the no-effect control and ±100 the full control effect.

ClC1=C(Cl)[C@]2(Cl)[C@H]3[C@H]([C@@H]4C=C[C@H]3C4)[C@@]1(Cl)C2(Cl)Cl
active: Potency [1] 54.9 µM and 49 µM | Potency [3] 54.9 µM | Potency [4] 54.9 µM | Potency [5] 49 µM | Potency [6] 43.6 µM | Potency [7] 43.6 µM and 38.9 µM | Potency [8] 54.9 µM and 49 µM | Potency [10] 54.9 µM
inactive: Potency [2] | Potency [9]

O=C(O)[C@H](O)[C@@H](O)C(=O)O
inactive: Potency [1] | Potency [2] | Potency [3] | Potency [4] | Potency [5] | Potency [6] | Potency [7] | Potency [8] | Potency [9] | Potency [10]

Clc1c(Cl)c(Cl)c(Cl)c(Cl)c1Cl
inactive: cytotoxicity increase [1] -13.5% [at 6.97 µM] | cytotoxicity [2] 1.34% [at 6.97 µM] | cytotoxicity increase [3] -1.01% [at 6.97 µM] | cytotoxicity increase [4] -13.2% [at 6.97 µM] | activity change, negative = cytotoxic [5] -0.903% [at 6.97 µM] | activity change, negative = cytotoxicity [6] 2.9% [at 6.97 µM] | activity change, negative = cytotoxicity [7] 4.5% [at 6.97 µM] | activity change [8] -13.4% [at 6.97 µM, active compounds read high] | activity change, negative = cytotoxicity [9] 6.05% [at 6.97 µM] | cytotoxicity increase [10] 1.99% [at 6.97 µM]

O=NN(CCO)CCO
inactive: Potency [1] | Potency [2] | Potency [3] | Potency [4] | Potency [5] | Potency [6] | Potency [7] | Potency [8] | Potency [9] | Potency [10]

CC(=O)[O-].CC(=O)[O-].[Co+2]
inactive: Potency [1] | Potency [2] | Potency [3] | Potency [4] | Potency [5] | Potency [6] | Potency [7] | Potency [8] | Potency [9] | Potency [10]

ClCBr
inactive: Potency [1] | Potency [2] | Potency [3] | Potency [4] | Potency [5] | Potency [6] | Potency [7] | Potency [8] | Potency [9] | Potency [10]

Cc1c([N+](=O)[O-])c(C)c([N+](=O)[O-])c(C(C)(C)C)c1[N+](=O)[O-]
inactive: Potency [1] | Potency [2] | Potency [3] | Potency [4] | Potency [5] | Potency [6] | Potency [7] | Potency [8] | Potency [9] | Potency [10]

BrCCCBr
inactive: Potency [1] | Potency [2] | Potency [3] | Potency [4] | Potency [5] | Potency [6] | Potency [7] | Potency [8] | Potency [9] | Potency [10]

O=P(Cl)(Cl)Cl
inactive: Potency [1] | Potency [2] | Potency [3] | Potency [4] | Potency [5] | Potency [6] | Potency [7] | Potency [8] | Potency [9] | Potency [10]

COc1cnc(OC)n2nc(NS(=O)(=O)c3c(OCC(F)F)cccc3C(F)(F)F)nc12
inactive: Potency [1] | Potency [2] | Potency [3] | Potency [4] | Potency [5] | Potency [6] | Potency [7] | Potency [8] | Potency [9] | Potency [10]

Cc1cnc2c(C(=O)O)c(Cl)ccc2c1
inactive: Potency [1] | Potency [2] | Potency [3] | Potency [4] | Potency [5] | Potency [6] | Potency [7] | Potency [8] | Potency [9] | Potency [10]

c1cc[n+]2c(c1)-c1cccc[n+]1CC2
inactive: Potency [1] | Potency [2] | Potency [3] | Potency [4] | Potency [5] | Potency [6] | Potency [7] | Potency [8] | Potency [9] | Potency [10]

CNC(=O)Oc1cc(C)cc(C(C)C)c1
inactive: Potency [1] | Potency [2] | Potency [3] | Potency [4] | Potency [5] | Potency [6] | Potency [7] | Potency [8] | Potency [9] | Potency [10]

Cc1ccccc1OP(=O)(Oc1ccccc1C)Oc1ccccc1C
inactive: Potency [1] | Potency [2] | Potency [3] | Potency [4] | Potency [5] | Potency [8] | Potency [9] | Potency [10]

CC(C)N(C(=O)SC/C(Cl)=C/Cl)C(C)C
inactive: Potency [2] | Potency [3] | Potency [4] | Potency [5] | Potency [6] | Potency [8] | Potency [9] | Potency [10]
active: Potency [1] 39.2 µM

Clc1ccc(C2(Cn3cncn3)OCCO2)c(Cl)c1
inactive: Potency [1] | Potency [2] | Potency [3] | Potency [4] | Potency [5] | Potency [6] | Potency [7] | Potency [8] | Potency [9] | Potency [10]

O=C1C[C@@H]2OCC=C3CN4CC[C@]56c7ccccc7N1[C@H]5[C@H]2[C@H]3C[C@H]46
inactive: Potency [1] | Potency [2] | Potency [3] | Potency [4] | Potency [5] | Potency [8] | Potency [9] | Potency [10]

O.O.O.O.O.O.O=S(=O)([O-])[O-].[Ni+2]
inactive: Potency [1] | Potency [2] | Potency [3] | Potency [4] | Potency [5] | Potency [6] | Potency [7] | Potency [8] | Potency [10]

CC(=O)[O-].CC(=O)[O-].O.O.O.[Pb+2]
inactive: Potency [1] | Potency [2] | Potency [3] | Potency [4] | Potency [5] | Potency [7] | Potency [8] | Potency [9] | Potency [10]

N#Cc1sc2c(=O)c3ccccc3c(=O)c=2sc1C#N
active: Potency [1] 13.8 µM | Potency [3] 13.8 µM | Potency [5] 9.77 µM | Potency [6] 15.5 µM | Potency [7] 6.92 µM | Potency [8] 43.6 µM | Potency [9] 21.9 µM | Potency [10] 54.9 µM
inactive: Potency [2] | Potency [4]

O=C(NC(=O)c1ccccc1Cl)Nc1ccc(OC(F)(F)F)cc1
inactive: Potency [1] | Potency [2] | Potency [3] | Potency [4] | Potency [5] | Potency [7] | Potency [8] | Potency [9] | Potency [10]

Brc1ccc(Oc2ccc(Br)cc2Br)c(Br)c1
inactive: Potency [1] | Potency [2] | Potency [3] | Potency [4] | Potency [5] | Potency [8] | Potency [9] | Potency [10]
active: Potency [6] 49 µM
